In experiment [1] the target is Cytochrome P450 1A2 (Homo sapiens) (UniProt P05177). Kind of experiment: p450-cyp1a2 (AID 410; calls by dose curve; further: potency means the concentration at half of the fitted maximal effect). A digest of the protocol:
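Inhibition was calculated relative to 57 uM furafylline (full inhibition). The reaction used human CYP1A2 at 20nM with Luciferin-ME at its Km, 100uM, driven by an NADPH-regenerating system for 60 min at room temperature.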

The target in experiment [2] is Cytochrome P450 2C19 (Homo sapiens) (UniProt P33261). Kind of experiment: qHTS Assay for Inhibitors and Substrates of Cytochrome P450 2C19 (AID 899). Further: potency means the concentration at half of the fitted maximal effect; nearly all actives have a fitted effect of over 60% in size. A digest of the protocol:
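Luminescent read-out of luciferin formed from Luciferin-H EGE (10uM, equal to KM). Enzyme 5nM in 50mM KPO4; compound added, 10 min at 37C, then NADPH regenerating system for 60 min at 37C. Full inhibition defined by 57uM ketoconazole.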
(Quantitative high-throughput screening tests each substance at several concentrations.)

Experiment [3] deals with Cytochrome P450 3A4 (Homo sapiens) (UniProt P08684). Kind of experiment: qHTS Assay for Activators of Cytochrome P450 3A4 (AID 885). Further: nearly all actives have a fitted effect of over 65% in size. In outline:
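20nM CYP3A4 + 25uM Luciferin-PPXE (=KM), 200mM KPO4; cpd 10 min RT; NADPH regen, 60 min RT; stop w/ detection buffer, 20 min; luminescence. Normalized to 57 uM ketoconazole.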

Experiment [4] has the same target. The experiment is described as follows: qHTS Assay for Inhibitors and Substrates of Cytochrome P450 3A4 (AID 884). Further: potency means the concentration at half of the fitted maximal effect; nearly all actives have a fitted effect of over 50% in size. In outline: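 20 nM human CYP3A4 with 25 uM Luciferin-PPXE (at KM) in 200 mM KPO4, preincubated 10 min with compound; NADPH regeneration started a 60 min RT reaction. Luciferin detected by luminescence, normalized to 57 uM ketoconazole as full inhibition.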

Experiment [5] addresses Mitogen-activated protein kinase 10 (Mus musculus) (UniProt Q61831). Kind of experiment: JNK3 AlphaScreen Assay (AID 530; active means well fitted curve in either direction with a large enough effect, not every such curve was filed as active;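 further: kinase came from lysate of stimulated human HepG2 cells; signal reports phosphorylation of biotinylated GST-cJun 1-79 at Ser73 with 10 µM ATP; series mostly up to about 57 µM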). A digest of the protocol: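 qHTS format: compounds tested as titrations against IL-1beta/TNF-alpha-activated HepG2 lysate JNK3 with biotin-GST-cJun substrate and 10 uM ATP at room temperature. Loss of anti-phospho-cJun AlphaScreen signal indicates inhibition.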
On the technique in general: Bead proximity is the source of the signal in Alpha formats.

Records with an inconclusive call do not appear. Active and inactive are the calls of the source. Unless noted, the call rests on the fitted dose curve; in most records, active means well fitted curve in the direction sought with a large enough effect; inconclusive means small, poorly fitted or top-dose-only effect, or another doubt; inactive means no such curve, though single readings can be large; an effect the other way counts as inactive or inconclusive.

Chain of Cytochrome P450 3A4 (Homo sapiens) (P08684 whole entry, looked up): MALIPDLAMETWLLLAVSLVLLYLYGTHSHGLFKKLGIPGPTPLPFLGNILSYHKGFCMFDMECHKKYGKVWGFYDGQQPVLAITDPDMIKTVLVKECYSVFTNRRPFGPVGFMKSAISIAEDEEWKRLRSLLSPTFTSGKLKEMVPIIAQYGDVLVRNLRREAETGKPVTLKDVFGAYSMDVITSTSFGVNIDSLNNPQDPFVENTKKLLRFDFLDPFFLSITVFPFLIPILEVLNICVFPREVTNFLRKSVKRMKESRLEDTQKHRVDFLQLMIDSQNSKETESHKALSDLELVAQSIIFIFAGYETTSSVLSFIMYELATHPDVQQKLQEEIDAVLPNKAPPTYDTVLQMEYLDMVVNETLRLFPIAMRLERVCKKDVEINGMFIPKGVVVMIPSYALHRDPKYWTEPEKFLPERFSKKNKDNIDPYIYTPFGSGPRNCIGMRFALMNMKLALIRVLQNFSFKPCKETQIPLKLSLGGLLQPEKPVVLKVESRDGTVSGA
Chain of Cytochrome P450 1A2 (Homo sapiens) (P05177 whole entry, looked up): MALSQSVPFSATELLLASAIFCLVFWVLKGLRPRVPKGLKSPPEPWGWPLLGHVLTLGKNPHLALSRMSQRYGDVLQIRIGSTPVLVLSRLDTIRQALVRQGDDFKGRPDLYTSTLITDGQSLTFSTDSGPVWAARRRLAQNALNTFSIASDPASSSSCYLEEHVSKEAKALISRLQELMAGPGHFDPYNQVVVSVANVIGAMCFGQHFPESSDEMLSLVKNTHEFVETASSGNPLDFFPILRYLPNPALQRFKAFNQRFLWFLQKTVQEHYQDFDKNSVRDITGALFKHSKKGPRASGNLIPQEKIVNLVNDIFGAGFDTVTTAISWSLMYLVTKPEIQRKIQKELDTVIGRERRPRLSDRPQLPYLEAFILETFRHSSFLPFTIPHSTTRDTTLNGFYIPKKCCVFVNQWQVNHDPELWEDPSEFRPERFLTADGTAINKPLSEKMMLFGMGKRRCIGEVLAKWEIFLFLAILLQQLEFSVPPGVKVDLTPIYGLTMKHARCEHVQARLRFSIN
Chain of Cytochrome P450 2C19 (Homo sapiens) (P33261 whole entry, looked up): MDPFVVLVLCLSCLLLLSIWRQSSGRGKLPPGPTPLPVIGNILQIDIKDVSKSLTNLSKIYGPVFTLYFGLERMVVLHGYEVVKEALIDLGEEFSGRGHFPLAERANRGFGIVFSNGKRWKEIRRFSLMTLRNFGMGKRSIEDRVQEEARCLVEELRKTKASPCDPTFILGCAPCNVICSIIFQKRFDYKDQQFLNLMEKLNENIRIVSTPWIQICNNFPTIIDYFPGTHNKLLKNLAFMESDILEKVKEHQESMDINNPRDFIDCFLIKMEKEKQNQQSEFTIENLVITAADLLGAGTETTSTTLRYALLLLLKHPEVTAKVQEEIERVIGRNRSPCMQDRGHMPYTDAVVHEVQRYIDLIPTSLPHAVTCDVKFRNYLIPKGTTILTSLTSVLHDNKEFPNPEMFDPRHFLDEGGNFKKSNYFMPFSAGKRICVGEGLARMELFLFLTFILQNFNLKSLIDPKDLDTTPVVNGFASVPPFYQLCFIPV

For `CCC/C=C(\CCC)C(NS(=O)(=O)c1ccc(-c2ccccc2)cc1)c1ccc(C(=O)OC)cc1` (centres undefined), the Potency was 6.31 µM (active) in experiment [1] and 1.26 µM (active) in experiment [2].
Consider `CCc1c2c(nc3c(C(C)C)cccc13)-c1cccc(=O)n1C2`, for which the Potency in experiment [1] was 0.398 µM (active). For the same molecule, the Potency entry in experiment [3] was “inactive”.
For `COC(=O)[C@@]1(Cc2ccccc2)[C@@H]2C(=CC(=O)[C@H]2CC(=O)C(=O)N(C)C)CN1C(=O)c1ccccc1`, the Potency entry in experiment [1] and in experiment [3] was “inactive” throughout. The Potency in experiment [4] is 7.94 µM (active).
As for `CC(C)(C)[Si](C)(C)c1c2c(nc3ccc(OCc4ccccc4)cc13)-c1cccc(=O)n1C2`, in experiment [1], the Potency was 5.01 µM (active). Further, the Potency result in experiment [5] and in experiment [3] was “inactive” in each case.
For `CCC/C=C(\CCC)C(NC(=O)Cc1ccccc1)c1ccc(C(=O)OC)cc1` (centres undefined), the Potency in experiment [1] was 15.8 µM (active); in experiment [4] it was 3.98 µM (active); in experiment [2] it was 2.51 µM (active). In addition, the Potency entry in experiment [3] is “inactive”.

The record behind these values is PubChem BioAssay (NCATS).
